Test results published in ChEMBL document CHEMBL1157539, “Thousands of chemical starting points for antimalarial lead identification” (Nature, 2010).

Legend:
Format in all cases: functional
[1] = system: Plasmodium falciparum; assay: GSK_TCMDC: Inhibition of Plasmodium falciparum 3D7 in whole red blood cells, using parasite LDH activity as an index of growth. Test compounds present at 2uM
[2] = system: Plasmodium falciparum; assay: GSK_TCMDC: Inhibition of Plasmodium falciparum Dd2 in whole red blood cells, using parasite LDH activity as an index of growth. Test compounds present at 2uM
[3] = system: HepG2; assay: GSK_TCMDC: Percent inhibition of human HepG2 cell line. Test compounds present at 10uM.

SMILES	Inhibition [1] [%]	Inhibition [2] [%]	Inhibition [3] [%]
O=C(Nc1ccc(OC2CCN(Cc3ccsc3)C2)c(Cl)c1)c1ccco1.O=C(O)C(F)(F)F (configuration not stated)	93	96	0
CC(=O)c1ccc(N2CCN(CCC3(c4ccc(Cl)c(Cl)c4)COCN(C(=O)c4ccccc4)C3)CC2)cc1 (configuration not stated)	88	95	12
COc1ccc2[nH]ccc(=NN=Cc3ccc(F)cc3)c2c1	98	54	2
O=C(O)C(F)(F)F.O=S(=O)(NCCN1CCCC1)c1ccc(-c2cccc(CNCc3ccc(F)cc3)c2)cc1F	97	36	43
N#Cc1ccc(Cn2ccc3c4c(N)nc(N)nc4ccc32)cc1	92	95	64
C=Cc1ccccc1C1(O)CCN(CCCCNC(=O)c2ccc(-c3ccc(C#N)cc3)cc2)CC1	88	64	27
CN(C)c1nc2cc(-n3cnc4cc(-c5ccc(Cl)cc5)sc4c3=O)ccc2n1CCCN1CCCC1.O=C(O)C(F)(F)F	97	73	99
CCN(CCNS(C)(=O)=O)c1ccc(N)c(C)c1.O.O=S(=O)(O)O	91	11	0
Cc1cc(NCCC(=O)Nc2ccccc2)nc(NCCc2ccccc2)n1.O=C(O)C(F)(F)F	99	8	0
CC(CN(C)C)C(=O)Nc1cccc(-c2cccc(-c3nc4ccccc4[nH]3)c2)c1 (configuration not stated)	94	25	42
O=C(Nc1ccc(Cn2ncc(N3CCCNCC3)c(Cl)c2=O)cc1)Nc1cc(Cl)cc(Cl)c1.O=C(O)C(F)(F)F	91	17	3
CC(=O)NCCCCC1NC2(C(=O)N(Cc3ccc(C(C)(C)C)cc3)c3ccccc32)C2C(=O)N(C3CCCCC3)C(=O)C12 (configuration not stated)	91	71	0
Cc1ccc2nc(C)cc(N/N=C/c3cccc([N+](=O)[O-])c3)c2c1	100	99	0
Cc1cc(N(C)C)nc(Nc2ccc(NC(=O)C3CCCCC3)cc2)n1	100	68	3
O=C(CSc1nc(-c2ccccc2Cl)ns1)Nc1cccc(Cl)c1	96	89	0
COc1cccc(C2(c3cccc(OC)c3)N=C(N)N(CCCc3ccccc3)C2=O)c1.O=CO	98	93	3
c1csc(-c2nc(N3CCCCC3)ncc2-c2ccsc2)n1	89	72	0
Cn1c(NCc2cc(F)cc3c2OCOC3)nc2cc(Nc3ccnc(Nc4cccc(CS(C)(=O)=O)c4)n3)ccc21	100	100	0
Cl.Nc1nc(N)c2c(ccc3c2cnn3S(=O)(=O)N2CCCC2)n1	93	3	70
C=CCOC1OC(COC(c2ccccc2)(c2ccccc2)c2ccccc2)C(OC(C)=O)C(OC(C)=O)C1NC(C)=O (configuration not stated)	93	66	0
CC(C)CCN1CCC(Oc2ccc(NC(=O)c3ccc(F)cc3)cc2Cl)CC1.O=C(O)C(F)(F)F	98	88	33
O=C(O)C(F)(F)F.c1cncc(CCNCc2cccc(-c3ccc(-c4nc5ccccc5[nH]4)s3)c2)c1	100	97	8
Oc1cc(Nc2ccnc3cc(-c4ccc(CN5CCCCC5)o4)c(Cl)cc23)c(Cl)cc1F	100	64	0
Cc1noc(C)c1-c1ccc2c(Nc3ccccc3C(C)(C)C)c(C(=O)NCc3ccc4c(c3)OCO4)cnc2c1.Cl	96	88	37
CN(C)CCCNc1c2ccccc2nc2ccccc12	91	4	31
COc1cccc(Nc2nc(N)c3ccccc3n2)c1.Cl	88	47	18
CC(=O)Nc1cccc(-c2cnc(N)c3cc(-c4ccc5c(c4)OCO5)ccc23)c1	99	93	100
CCCc1cc(Cc2cnc(N)nc2N)cc(OC)c1OC	87	4	2
COc1ccc2nccc(N3CCC(CCNCc4ccc5c(n4)NC(=O)CS5)CC3)c2n1.Cl	100	75	32
